Source: ChEMBL document CHEMBL1157539, “Thousands of chemical starting points for antimalarial lead identification” (Nature, 2010)

system: Plasmodium falciparum; experiment: GSK_TCMDC: Inhibition of Plasmodium falciparum 3D7 in whole red blood cells, using parasite LDH activity as an index of growth. Test compounds present at 2uM; type: functional

Row | Structure (SMILES) | Inhibition [%]
1 | Cc1nnnn1-c1ccc(C(=O)N2CCC3(CC2)CN(Cc2ccc(Cl)c(Cl)c2)C(=O)O3)cc1 | 100
2 | Cc1cccc2nc(-c3cccc(-c4cccc(CN5CCN(c6ccc(C#N)cn6)CC5)c4)c3)[nH]c12.O=C(O)C(F)(F)F | 94
3 | O=C(O)C(F)(F)F.OC1CCCN(Cc2ccc(-c3cccc(-c4nc5cc(F)ccc5[nH]4)c3)cc2)C1 (stereo not given) | 99
4 | CN1CCCN(Cc2ccc(-c3ccc(NS(=O)(=O)c4cccc5cccnc45)cc3)cc2)CC1.O=C(O)C(F)(F)F | 99
5 | CCN(CCCN1CCCCC1)c1cc(C)nc(Nc2ccc(OC)cc2)n1.O=C(O)C(F)(F)F | 100
6 | COc1c(C2CCN(CCCCNC(=O)c3ccc(-c4ccc(C#N)cc4)nc3)CC2)ccc2c1CCCC2 | 95
7 | COC(=O)c1cccc(CN(CCC(O)(C(F)(F)F)C(F)(F)F)C(=O)CC2CCCC2)c1 | 98
8 | O=C(Nc1cccc(C2=NCCN2)c1)Nc1cccc(C2=NCCN2)c1 [IMIDOCARB] | 98
9 | COc1cc(OC)c(NC(=O)Nc2ccnc3ccccc23)cc1Cl | 97
10 | COc1ccc2nccc([C@@H](O)CN3CCC(NC(=O)/C=C/c4cccc(C)c4)CC3)c2c1 | 84
11 | CN(C)CCNC(=O)c1cccc(-c2cnc3ccc(NCc4ccc(Cl)c(Cl)c4)nn23)c1 | 100
12 | NC(=O)c1ccc(NCC(=O)Nc2cccc(-c3cccc(-c4nc5cc(F)ccc5[nH]4)c3)c2)cc1 | 97
13 | CC1CN(Cc2ccc(-c3ccc(-c4nc5cc(F)ccc5[nH]4)cc3)cc2)CC(C)O1.O=C(O)C(F)(F)F (stereo not given) | 96
14 | NCCNS(=O)(=O)c1ccc(-c2ccnc3[nH]c(-c4ccncc4)cc23)cc1.O=C(O)C(F)(F)F | 96
15 | Br.CC1(C)NC(N)=NC(=N)N1OCCSc1ccccc1 | 95
16 | C=CCOc1ccc(-c2c(C)[nH]c(C)c(Br)c2=O)cc1 | 98
17 | Cl.N=C1C=C(N)C(=O)c2ccccc21 | 81
18 | CC1(C)N=C(N)N=C(N)N1c1ccc(I)cc1.Cl | 92
19 | Cc1ccc(O)cc1Nc1c(C(N)=O)cnc2ccc(-c3cncs3)cc12 | 100
20 | COc1cc2cc(C(=O)Nc3ccccc3)c(N)nc2cc1OC | 90

Row | Structure (SMILES) | Inhibition [%]
21 | Cc1cccc2nc(-c3cccc(-c4ccc(NC(=O)Nc5ccc(Cl)c(Cl)c5)cc4)c3)[nH]c12 | 100
22 | O=C(/C=C/c1ccc(Cl)c(Cl)c1)NCCCCCN1CCCN(C(=S)Nc2ccc(Cl)cc2)CC1 | 86
23 | CN1CCC(NCc2ccc(-c3ccc(S(=O)(=O)NC4CCC4)s3)cc2)CC1.O=C(O)C(F)(F)F | 92
24 | COc1cc2nc(N3CCN(c4nc(N)c5cc(OC)c(OC)cc5n4)CC3)nc(N)c2cc1OC | 100
25 | NCC1CCCN1Cc1ccc(-c2cccc(-c3nc4cc(C(F)(F)F)ccc4[nH]3)c2)cc1.O=C(O)C(F)(F)F (stereo not given) | 99
26 | COc1cc(Nc2ncc3c(C)nc(-c4cccc(Nc5ccc(CN6CCS(=O)(=O)CC6)cc5)c4)n3n2)cc(OC)c1OC | 90
27 | COc1ccc2c(=NN=Cc3cccnc3)cc(C)[nH]c2c1 | 85
28 | CC(C)(C)c1nn(-c2ccc(Cl)cc2)c2[nH]c(=O)c(CNCc3cccs3)cc12 | 100
29 | CCCCNc1cc(C)nc(NCc2ccccc2)n1 | 97
30 | O=c1ccc2ccc(F)cc2n1CCN1CCC(NCc2ccc(-c3ccccn3)s2)CC1 | 98
31 | COc1ccc(-n2nc(C(=O)NCCC3=CCCCC3)c3ccccc3c2=O)cc1 | 94
32 | O=C(Nc1ccc(-c2ccc(-c3nc4ccccc4[nH]3)s2)cc1)Nc1ccsc1 | 100
33 | CC(C)(C)c1ccc(CNC(=O)c2ccc(-c3nc4cc(C(C)(C)C)ccc4[nH]3)cc2)cc1 | 96
34 | Cn1nc(-c2ccc(CNC3CCc4ccccc43)cc2)c2cnc(NCCCN3CCCC3)nc21 (stereo not given) | 92
35 | CC(C)NCc1cccc(-c2ccc(NC(=O)c3ccc(C#N)cc3)cc2)c1.O=C(O)C(F)(F)F | 99
36 | Cc1cc(NC(=O)c2cccs2)ccc1OC1CCN(Cc2ccccc2)C1.O=C(O)C(F)(F)F (stereo not given) | 84
37 | O=C(Nc1ccccc1)N1CCOC(CCN2CCC(F)(F)CC2)(c2ccc(Cl)c(Cl)c2)C1 (stereo not given) | 100
38 | CC(C)CCn1c(Sc2ccc(C#N)c([N+](=O)[O-])c2)nnc1-c1ccccc1Cl | 93
39 | COc1ccc2nccc(N3CCC(CCNCc4ccc5c(n4)NC(=O)CS5)CC3)c2n1.Cl | 100
40 | CS(=O)(=O)c1ccccc1CNC(=O)c1ccc(-c2ccc(-c3nc4cc(C(F)(F)F)ccc4[nH]3)s2)cc1 | 96
